Screens (PubChem)
AMA1-RON2 inh = qHTS for Inhibitors of AMA1-RON; Towards Development of Antimalarial Drug Lead: Primary Screen. Potency, µM (top dose mostly 58.2 µM), for the others: top-dose activity change, negative = inhibition, actives largely listed as inhibitors. 360,000 compounds, 0.2% hits. Plasmodium falciparum AMA1 (3D7) - RON2 peptide interaction. AlphaScreen AMA1-biotinylated RON2 peptide binding;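 further: 0% = vehicle wells and -100% = peptide control; nearly all actives have a fitted effect of over 45% in size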
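AMA1 (3D7) with his tag at 25 nM final met compounds first, then biotinylated RON2 peptide at 25 nM; detection used donor plus acceptor beads, 10 µg/mL apiece, read by AlphaScreen after 30 min at room temperature.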
VACV mCherry inh = qHTS for Stage-Specific Inhibitors of Vaccinia Orthopoxvirus: mCherry Reporter Primary qHTS; Potency, µM (series often up to 36.5 µM), inactives show top-dose activity change, negative = inhibition, actives largely listed as inhibitors; Vaccinia virus mCherry reporter infection, fluorescence; 310,000 compounds, 0.63% hits; calls by dose curve; tested in A549 cells; further: nearly all actives have a fitted effect of over 35% in size
Vaccinia Venus = qHTS for Stage-Specific Inhibitors of Vaccinia Orthopoxvirus: Venus Reporter Primary qHTS. Potency, µM (highest dose often 36.5 µM), for inactives: at the highest dose activity change, negative = inhibition, hits mostly inhibitors. 330,000 compounds, 0.46% hits. AID 720580, 2013. Vaccinia virus Venus reporter expression, fluorescence; calls by dose curve; tested in A549 cells; further: nearly all actives have a fitted effect of over 30% in size
Pf growth 96h = Primary qHTS for delayed death inhibitors of the malarial parasite plastid, 96 hour incubation | P. falciparum luciferase reporter growth, 96 h | Potency, µM (titrated, usually from 28.7 µM), for the others: top-dose activity change, negative = inhibition, usual class: inhibitors | 320,000 compounds, 6.9% hits
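Erythrocytes infected with luciferase-expressing P. falciparum were dispensed at 2% hematocrit and 0.05% parasitemia (final), then incubated with compounds 96 hours at 37 C in 5% CO2. Luminescence after detection reagent addition reported growth.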
Pf growth 48h = Primary qHTS for delayed death inhibitors of the malarial parasite plastid, 48 hour incubation | P. falciparum luciferase growth in erythrocytes, 48 h | Potency, µM (titrated, usually from 28.7 µM), for the others: top-dose activity change, negative = inhibition, most hits filed as inhibitors | 310,000 compounds, 5.9% hits | AID 504832, 2011
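Luminescence readout; reporter = integrated firefly luciferase in P. falciparum. RBC culture at 2% hematocrit, 0.1% parasitemia final, 37 C/5% CO2; decreased signal taken as growth inhibition.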
* marks the source's active call; other numbers are inactive results; i = inactive; ? = inconclusive; · = no result given; [ ] = another dose, or the depositor's remark. Only some compounds are listed: those with a hit (about 8.7% of all), similar ones and a draw of the others. Unless noted, the call rests on the fitted dose curve; in most records, active means well fitted curve in the direction sought with a large enough effect; inconclusive means small, poorly fitted or top-dose-only effect, or another doubt; inactive means no such curve, though single readings can be large; an effect the other way counts as inactive or inconclusive. Unless noted, on the % scale 0 is the no-effect control and ±100 the full control effect; potency means the concentration at half of the fitted maximal effect.

SMILES	AMA1-RON2 inh	VACV mCherry inh	Vaccinia Venus	Pf growth 96h	Pf growth 48h
O=C(NCCc1ccccn1)C1CCCN(S(=O)(=O)Cc2ccccc2)C1 (stereo unspecified)	26.7%	-7.4%	-3.1%	3.7µM*	·
Cc1ccc(CN2CCN(C3CCNCC3)C(=O)C2=O)cc1	·	-4.1%	-11.0%	·	·
O=[N+]([O-])c1ccc2c(c1)S(=O)c1ccccc1-2 (stereo unspecified)	-3.3%	i	-10.0%	?	8.28µM*
COc1ccc(S(=O)(=O)N2CCCCC2)cc1NC(=O)c1c(F)cccc1Cl	1.3%	-15.5%	-10.8%	2.94µM*	8.28µM*
COc1cc(/C=N/NC(N)=S)cc(Br)c1OCc1ccccc1F	0.3%	?	2.51µM*	22.9%	13.8%
COc1ccccc1NS(=O)(=O)c1cc(C(=O)N2CCCCCCC2)ccc1C	16.1%	-17.8%	-21.1%	?	-22.1%
CCC(=O)NC(c1ccc(C)cc1)c1cc([N+](=O)[O-])c2cccnc2c1O (stereo unspecified)	27.0%[11.6 µM]	11.2µM*	?	19.8%	?
Cc1cc(N2CCCC2)ccc1/C=C1/C(=O)N(C)C(=S)N1C	?	-6.7%	-3.3%	7.2%	0.3%
COc1cc(OC)cc(N(C(=O)C2COc3ccccc3O2)C(C(=O)NC2CCCCC2)c2ccc(O)cc2)c1 (stereo unspecified)	-3.1%[11.6 µM]	?	?	7.38µM*	13.1µM*
C[C@@H]1CCC2[C@@H](C)C(=O)O[C@@H]3OC4(C)CCC1[C@@]23OO4 (stereo partly specified)	2.1%	?	-7.2%	·	·
COCCn1c(=O)[nH]c(=O)c2c1nc(-c1ccc(-c3ccc(Cl)cc3[N+](=O)[O-])o1)n2Cc1ccccc1	-5.8%	?	?	4.15µM*	4.65µM*
CCOc1cc2[nH]c(=S)n(C(C)C)c(=O)c2cc1OCC	10.3%	·	·	8.28µM*	·
CCN1CCN(c2ccc(S(=O)(=O)N3CCCCC3)cc2NC(=O)Cc2ccccc2)CC1	7.4%	-14.6%	-0.7%	?	?
CC1CN(c2nc3c(c(=O)n(Cc4ccc(Cl)c(Cl)c4)c(=O)n3C)n2C)CC(C)O1 (stereo unspecified)	-2.4%	·	·	·	6.57µM*
COc1cccc(C2Nc3ccccc3-c3nnc(SCc4ccccc4)nc3O2)c1OC (stereo unspecified)	·	-3.1%	-1.1%	·	·
O=C(NCc1ccccn1)c1ccccc1OCc1ccc(Cl)cc1Cl	29.5%	·	·	14.7µM*	?
N#Cc1cccc(S(=O)(=O)N2CCN(c3nc(-c4cccs4)nc4ccccc34)CC2)c1	·	-7.6%	-7.5%	·	·
Cc1cccc(N2CCN(C(=S)Nc3ccc4nc(N5CCN(C)CC5)cc(C)c4c3)CC2)c1C	4.5%	·	·	?	11.7µM*
O=C(Nc1ccc(Br)cc1)C1C2C=CC3(O2)C1C(=O)N(CCN1CCOCC1)C3C(=O)NC1CCCCC1 (stereo unspecified)	-6.0%	i	-2.7%	10.4µM*	0.6%
Cc1cc(S(=O)(=O)Nc2ccc(-c3ccc(N4CCCCCC4)nn3)cc2)c(C)cc1Cl	·	-14.9%	-19.1%	·	·
Cc1ccc(NS(=O)(=O)c2ccc(Cl)c(C(=O)Nc3ccccc3-c3nc4ccccc4[nH]3)c2)cc1C	-11.2%[2.32 µM]	?	10µM*	11.7µM*	10.4µM*
CN(Cc1ccccc1)CC(O)COc1ccc(CNCc2ccc(Cl)s2)cc1 (stereo unspecified)	-13.5%	?	-17.0%	?	5.86µM*
CN(C)c1ccc(/C=C/c2cc3ccccc3cn2)cc1	·	-28.2%	-29.0%	·	·
N=c1sc2c(n1Cc1ccccc1)CCCC2	0.9%	i	-15.2%	65.1%	-15.4%
CCCC(=O)c1cc2c(cc1NC(=O)c1ccccc1F)OCCO2	-1.4%	-4.3%	-5.3%	11.7µM*	?
SMILES	AMA1-RON2 inh	VACV mCherry inh	Vaccinia Venus	Pf growth 96h	Pf growth 48h
Cc1ccccc1NC(=O)COc1coc(CN2CCN(c3ccccc3)CC2)cc1=O	-8.7%	i	-12.9%	-21.2%	?
Cc1ccc(-c2nc3nc(C)cc(N4CCN(c5cc(Cl)ccc5C)CC4)n3n2)cc1	·	-15.5%	-1.7%	·	·
O=C(CN1C(=O)C2(SCC(=O)N2c2cccc(F)c2)c2ccccc21)NCCc1ccccc1 (stereo unspecified)	·	-7.9%	-9.1%	·	·
COc1ccc(-c2cc(-n3c(C(F)(F)F)nc4ccccc43)n(CCC#N)n2)cc1	-21.1%	-27.4%	?	·	13.1µM*
COCc1c(C(=O)N2CCC(N(C)C)C2)cnn1-c1ncc2c(n1)-c1ccccc1CCC2 (stereo unspecified)	·	-9.7%	-1.9%	·	·
Cc1ccc(C(=O)OC(C(=O)Nc2ccc(Cl)cc2C(F)(F)F)c2ccccc2)cc1 (stereo unspecified)	7.1%	-16.1%	-19.2%	-19.5%	?
COc1nc(OC/C(N)=N/O)nc(N2CCOCC2)n1	-3.0%	-11.9%	-6.1%	166.2%	-6.7%
CCOC(=O)NC(=O)CN1C(=O)NC(C)(c2ccccc2)C1=O (stereo unspecified)	-4.6%	-8.6%	-4.1%	1.85µM*	24.2%
COc1ccc(Cl)cc1NC(=O)CN(c1cccc(C)c1C)S(=O)(=O)c1ccccc1	·	-17.0%	-18.6%	·	·
O=C(Nc1c2ccccc2nc2ccccc12)C(Cl)(Cl)Cl	5.8%	·	-23.5%	35.6%	1.04µM*
COc1ccc(C=CC(=O)c2ccc3cc(OC)c(OC)cc3c2)cc1OC	-13.0%	?	?	·	·
Cc1cccc(CSc2nc3c(cc2C#N)CN(C)CC3)c1	8.5%	-10.2%	-7.2%	7.38µM*	10.4µM*
CCOc1ccccc1N1CCN(Cc2cnc(-c3ccccc3)[nH]2)CC1	-12.6%	i	-17.4%	9.28µM*	13.1µM*
Cc1cccc(C)c1NC(=O)Cn1c(=O)n(Cc2ccccc2)c(=O)c2c(C)c(C(=O)N(C)C)sc21	·	-13.5%	-5.6%	·	·
COc1ccccc1NC(=O)COc1coc(CN2CCN(c3ccccc3)CC2)cc1=O	0.2%	-14.6%	-14.3%	?	13.1µM*
Cc1cccn2c(=O)c3cc(C(=O)NCc4ccco4)c(=N)n(CCc4ccccc4)c3nc12	0.6%	i	14.8%	0.586µM*	0.586µM*
COC(=O)[C@@H]1CCCN1S(=O)(=O)Cc1ccccc1	·	i	-5.5%	·	·
O=C(CCN1C(=O)C2CC=C(Cl)CC2C1=O)NCc1ccccc1 (stereo unspecified)	9.8%	·	-9.1%	-29.5%	2.2%
O=C(c1cccc(Cl)c1)C1CCCN(C(=O)c2ccoc2)C1 (stereo unspecified)	-23.4%	-15.8%	1.2%	10.4µM*	-8.5%
CCCCN(C)CCCNC(=O)C1CCN(c2nc3ccc(CC)cc3s2)CC1	·	-4.0%	-10.9%	·	·
CCC(=O)Nc1nc(C)c(C(=O)NC2CCCCC2)s1	-0.1%	·	·	?	3.7µM*
CCOC(=O)c1c(C)[nH]c(C)c1S(=O)(=O)N1CCC(C(=O)Nc2ccc(OCC)cc2)CC1	·	-8.5%	1.9%	·	·
COc1cccc(CN2CCCC(c3nc(-c4ccncc4)ncc3-c3ccccc3)C2)c1O (stereo unspecified)	·	-29.6%	-16.8%	·	·
CCO[C@@H]1OC(C(=O)N2CCN(Cc3ccc4c(c3)OCO4)CC2)=C[C@H](c2cn(C(C)=O)c3ccccc23)[C@H]1CCCO	-27.3%	i	-29.0%	4.15µM*	1.31µM*
